Drawing on PubChem BioAssay (Tox21), this text covers Potency and outcome for 27 compounds.

A short description of assay [1]: A CellTox Green Cytotoxicity Assay to monitor cytotoxicity in HepG2 cells - 8 hour (AID 1224890). Further: nearly all actives have a fitted effect of over 45% in size. Further: potency means the concentration at half of the fitted maximal effect. In outline:
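Nonlytic assay: viable cells exclude the dye, so fluorescence scales with cell death. HepG2 at 600 cells/well, compounds added after 5 h, signal read across 40 h.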

Assay [2] can be described thus: qHTS assay to identify small molecule antagonists of the estrogen receptor alpha (ER-alpha) signaling pathway using the BG1 cell line in the presence of 0.1 nM 17-beta-estradiol - cell viability counter screen (AID 1259241). Further: nearly all actives have a fitted effect of over 40% in size. Further: potency means the concentration at half of the fitted maximal effect. In short, it runs like this:
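VM7Luc4E2 cells (endogenous full-length ER-alpha, 4xERE-luciferase), cultured 5 days in charcoal-stripped serum, exposed to compounds with 0.1 nM 17beta-estradiol (final) for 22 hr at 37C. Viability read in same wells as live-cell protease fluorescence after 30 min.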
(In qHTS, concentration-response curves come from the screen itself.)

The nature of assay [3]: qHTS assay to identify small molecule antagonists of the androgen receptor (AR) signaling pathway using the MDA cell line in the presence of 0.5 nM R1881 - cell viability counter screen (AID 1259242). Further: nearly all actives have a fitted effect of over 45% in size. Further: potency means the concentration at half of the fitted maximal effect. In short, it runs like this:
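R1881 at 0.5 nM final stimulated MDA-kb2 cells during 16 hr compound treatment at 37C. Cytotoxicity read: CellTiter-Fluor fluorescence after 30 min.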

Assay [4] has as its target Estrogen receptor (Homo sapiens) (UniProt P03372). The assay is described as follows: qHTS assay to identify small molecule antagonists of the estrogen receptor alpha (ER-alpha) signaling pathway using the BG1 cell line in the presence of 0.1 nM 17-beta-estradiol (AID 1259244). Further: nearly all actives have a fitted effect of over 50% in size. Further: potency means the concentration at half of the fitted maximal effect. In outline: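 VM7Luc4E2; 4xERE-luciferase; 0.1 nM E2 final; 22 h co-incubation, 37C; ONE-Glo luminescence after 30 min at room temperature.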

Assay [5] is described as follows: qHTS assay to identify small molecule phospholipidosis (PLD) inducers (AID 1259344; active means well fitted curve in the direction sought with a large enough effect; an effect the other way counts as inactive or inconclusive). In outline:
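HepG2 cells, 900/well, treated with compound plus LipidTOX Red for 24 h at 37 C; amiodarone positive and DMSO negative controls. Fixed with paraformaldehyde/Hoechst, then high-content imaging scored LipidTOX pit count and integrated intensity per well and per cell.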

A short description of assay [6]: qHTS assay to identify small molecule HDAC inhibitors (AID 1259364). Further: potency means the concentration at half of the fitted maximal effect.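 Further: wild-type HCT-116 cells with endogenous class I/II HDAC activity; nearly all actives have a fitted effect of over 45% in size.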 In outline: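 Relative class I and II HDAC activity is taken from the luminogenic signal in HCT-116 cells, with compound exposure 2 hr and reagent development 30 min at room temperature.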
Assay [7] is described as follows: qHTS assay to identify small molecule HDAC inhibitors - cell viability counter screen (AID 1259365). Further: series mostly up to about 92 µM; nearly all actives have a fitted effect of over 50% in size. In short, it runs like this: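 Wild-type HCT-116 cells, 1,500/well, cultured overnight, then compound-treated 2 h at 37 C. Viability measured as ATP luminescence with CellTiter-Glo after 30 min at room temperature.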
Assay [8] is described as follows: qHTS assay to identify small molecule agonists of the sonic hedgehog signaling (Shh) pathway - cell viability counter screen (AID 1259366). Further: nearly all actives have a fitted effect of over 50% in size. Further: potency means the concentration at half of the fitted maximal effect. In short, it runs like this: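 NIH/3T3-derived Gli1-Luc reporter cells, 2,000 per well, received compound after 4 h and were treated about 23 h at 37C. Viability measured in the same wells by CellTiter-Fluor fluorescence after 1 h.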

Assay [9] has as its target Androgen receptor (Homo sapiens) (UniProt P10275). The assay is described as follows: qHTS assay to identify small molecule antagonists of the androgen receptor (AR) signaling pathway using the MDA cell line in the presence of 0.5 nM R1881 (AID 1259243). Further: nearly all actives have a fitted effect of over 50% in size. Further: potency means the concentration at half of the fitted maximal effect. In outline: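 We exposed MDA-kb2 cells to compounds under 0.5 nM R1881 stimulation for 16 hr at 37C and quantified MMTV-driven luciferase by luminescence.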

Assay [10] can be described thus: qHTS assay to identify small molecule antagonists of the sonic hedgehog signaling (Shh) pathway - cell viability counter screen (AID 1259367). Further: nearly all actives have a fitted effect of over 55% in size. In outline:
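NIH/3T3-derived Gli1-Luc reporter cells, 2,000/well, plated 4 hr before compound addition, then stimulated with conditioned medium for 24 hr at 37C. Viability measured in the same wells by CellTiter-Fluor fluorescence, reagent added at 23 hr for 1 hr.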

Values without a mark were called inactive. Inconclusive results are not listed. Calls of active or inactive are those of the source. Unless noted, the call rests on the fitted dose curve; in most records, active means well fitted curve in the direction sought with a large enough effect in the repeat runs; inconclusive means weak or mixed curves; inactive means no such curve, though single readings can be large; an effect the other way counts as inactive or inconclusive.

Chain of Estrogen receptor (Homo sapiens) (P03372 whole entry, looked up): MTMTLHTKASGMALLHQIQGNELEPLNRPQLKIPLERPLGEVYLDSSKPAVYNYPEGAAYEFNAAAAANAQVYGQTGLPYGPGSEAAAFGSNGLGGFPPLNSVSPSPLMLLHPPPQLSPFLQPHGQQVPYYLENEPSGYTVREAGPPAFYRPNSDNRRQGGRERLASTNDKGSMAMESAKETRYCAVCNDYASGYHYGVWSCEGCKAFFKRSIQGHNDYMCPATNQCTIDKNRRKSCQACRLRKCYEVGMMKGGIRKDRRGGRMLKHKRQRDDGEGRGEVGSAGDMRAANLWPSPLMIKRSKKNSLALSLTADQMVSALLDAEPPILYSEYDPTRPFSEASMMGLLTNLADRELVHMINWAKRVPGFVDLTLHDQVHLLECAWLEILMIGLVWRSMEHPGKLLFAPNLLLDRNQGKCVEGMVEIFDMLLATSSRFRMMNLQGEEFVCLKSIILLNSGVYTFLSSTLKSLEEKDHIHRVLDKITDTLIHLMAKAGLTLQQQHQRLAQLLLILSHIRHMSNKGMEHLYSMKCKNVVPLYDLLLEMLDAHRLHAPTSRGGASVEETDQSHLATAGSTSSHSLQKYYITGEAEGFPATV
Chain of Androgen receptor (Homo sapiens) (P10275 whole entry, looked up): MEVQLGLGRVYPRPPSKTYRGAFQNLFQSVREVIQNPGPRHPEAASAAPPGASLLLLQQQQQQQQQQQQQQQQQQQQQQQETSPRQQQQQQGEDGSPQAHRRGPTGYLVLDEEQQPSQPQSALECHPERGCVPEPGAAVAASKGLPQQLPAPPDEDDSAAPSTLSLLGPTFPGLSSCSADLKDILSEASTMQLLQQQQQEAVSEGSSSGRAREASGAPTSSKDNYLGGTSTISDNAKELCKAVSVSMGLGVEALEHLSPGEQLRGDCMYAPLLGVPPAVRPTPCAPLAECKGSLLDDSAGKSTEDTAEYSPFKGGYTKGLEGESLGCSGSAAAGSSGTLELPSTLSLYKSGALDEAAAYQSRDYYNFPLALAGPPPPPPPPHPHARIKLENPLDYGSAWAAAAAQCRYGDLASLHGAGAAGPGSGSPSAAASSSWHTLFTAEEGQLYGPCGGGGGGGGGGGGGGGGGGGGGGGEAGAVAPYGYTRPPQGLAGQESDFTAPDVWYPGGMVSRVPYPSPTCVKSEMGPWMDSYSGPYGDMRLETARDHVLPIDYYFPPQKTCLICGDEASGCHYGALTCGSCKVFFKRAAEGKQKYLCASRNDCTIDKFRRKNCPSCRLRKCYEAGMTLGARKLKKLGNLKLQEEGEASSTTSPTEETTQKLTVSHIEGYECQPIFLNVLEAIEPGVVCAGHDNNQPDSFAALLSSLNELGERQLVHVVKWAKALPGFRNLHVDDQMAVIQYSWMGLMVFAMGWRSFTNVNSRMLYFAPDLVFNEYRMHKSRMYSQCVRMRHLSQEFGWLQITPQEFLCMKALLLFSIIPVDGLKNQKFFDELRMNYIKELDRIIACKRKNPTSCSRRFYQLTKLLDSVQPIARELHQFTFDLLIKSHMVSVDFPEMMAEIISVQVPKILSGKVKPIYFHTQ

Take `COc1cc(CC(C)N)cc2c1OCO2` (centres undefined): the Potency result in assay [1], in assay [2], in assay [3], in [4], in assay [6] and in assay [7] was “inactive” throughout. Moreover, the Potency entry in [8] is “inactive”. The compound was called inactive in assay [5].

Take `S=C=NCc1ccccc1`: the Potency entry in [1], in [2], in assay [3], in assay [6], in [7] and in assay [8] was “inactive” throughout. For the same compound, in assay [10], the Potency entry is “inactive”. For the same compound, in assay [9], the Potency was 27.6 µM (active).

In the case of `O=S1(=O)OC(c2cc(Br)c(O)c(Br)c2)(c2cc(Br)c(O)c(Br)c2)c2ccccc21`, in assay [1], the Potency result was “inactive”. Moreover, the Potency in [2] is 14.1 µM (active); in assay [3], 22.3 µM (active); in [9], 5.6 µM (active); in assay [4], 17.7 µM (active); in assay [6] it was 3.97 µM (active); in [8] it was 14.1 µM (active).

Turning to `O=C(C(Cl)(Cl)Cl)C(Cl)(Cl)Cl`, the Potency result in assay [1], in assay [2], in assay [3], in [9], in assay [4] and in assay [6] was “inactive” each time. Besides, the Potency result in [7], in [8] and in assay [10] was “inactive” each time.

With `C[C@@H]1CC[C@H]2[C@@H](C)C(=O)O[C@@H]3O[C@@]4(C)CC[C@@H]1[C@]32OO4`, the Potency entry in assay [1], in assay [2], in [3], in assay [9], in assay [6] and in assay [7] was “inactive” in each case. The Potency entry in assay [8] and in assay [10] was “inactive” throughout. The result in [5] was inactive.

`O=NN1CCCCCC1`: the Potency result in [1], in [2], in [3], in [9], in assay [4] and in assay [6] was “inactive” each time. Also, the Potency entry in assay [7], in assay [8] and in assay [10] was “inactive” throughout.

Take `COP(=O)(OC)O/C(=C/Cl)c1cc(Cl)c(Cl)cc1Cl`: the Potency entry in assay [1], in assay [2], in [3], in [6], in assay [7] and in [10] was “inactive” each time. Besides, the Potency in assay [9] is 45.7 µM (active); in assay [4], 57.5 µM (active).

For `COC(C)(C)CCC[C@H](C)C/C=C/C(C)=C/C(=O)OC(C)C`, the Potency result in assay [1], in assay [2], in assay [3], in assay [9], in [7] and in assay [8] was “inactive” each time. The Potency entry in assay [10] is “inactive”.

For the compound `Clc1ccc(C(OCCN2CCCCC2)c2ccccc2)cc1` (centres undefined), the Potency entry in assay [1], in [2], in assay [3], in assay [4], in assay [6] and in assay [7] was “inactive” throughout. Further, the Potency result in assay [8] and in [10] was “inactive” throughout. For the same compound, the compound was called inactive in [5].

For the compound `CCOP(=O)(OCC)O/C(=C/Cl)c1ccc(Cl)cc1Cl`, the Potency entry in assay [1], in assay [2], in assay [3], in assay [6], in [7] and in [8] was “inactive” in each case. For the same compound, the Potency entry in assay [10] was “inactive”. Besides, the Potency in assay [4] is 54.5 µM (active). In addition, the compound was called inactive in [5].

On to `OC(c1ccc(Cl)cc1)(c1ccc(Cl)cc1)c1cccnc1`, for which the Potency entry in [1], in assay [2], in assay [3], in assay [4], in assay [6] and in assay [7] was “inactive” each time. The Potency result in assay [8] and in assay [10] was “inactive” in each case. Moreover, the Potency in [9] is 27.3 µM (active).

For the compound `CCO[C@H]1O[C@@H]2OC3(C)CC[C@H]4[C@H](C)CC[C@@H]([C@H]1C)[C@@]24OO3`, the Potency entry in assay [1], in assay [2], in assay [3], in assay [4], in [6] and in assay [7] was “inactive” throughout. The Potency result in assay [8] and in assay [10] was “inactive” throughout. For the same compound, in assay [9], the Potency is 10.6 µM (active).

Turning to `NCCCNCCCN`, the Potency entry in [1], in [2], in [3], in assay [9], in assay [6] and in assay [7] was “inactive” throughout. Further, the Potency result in assay [8] and in assay [10] was “inactive” in each case.

Take `CC(=O)[C@H]1CC[C@H]2[C@@H]3CC[C@H]4C[C@](C)(O)CC[C@]4(C)[C@H]3CC[C@]12C`: the Potency result in assay [1], in assay [2], in [3], in [4], in [6] and in assay [7] was “inactive” in each case. The Potency result in assay [8] and in assay [10] was “inactive” in each case. Besides, the call in assay [5] was inactive.

As for `COCC(C)N(C(=O)CCl)c1c(C)csc1C` (centres undefined), the Potency result in [1], in [2], in [3], in assay [4], in [6] and in assay [7] was “inactive” in each case. In addition, the Potency result in assay [8] is “inactive”. In addition, the outcome in assay [5] was inactive.

For `II`, the Potency in [1] was 38.9 µM (active). The Potency entry in assay [2], in assay [3], in assay [9], in assay [7], in assay [8] and in assay [10] was “inactive” each time.

With `CCCCCC[N+](=O)[O-]`, the Potency result in assay [1], in assay [2], in assay [3], in assay [9], in [6] and in assay [7] was “inactive” each time. The Potency entry in assay [8] and in [10] was “inactive” each time.

In the case of `C=CCOC(C)=O`, the Potency result in assay [1], in assay [2], in [3], in [4], in assay [6] and in assay [7] was “inactive” throughout. The Potency entry in [8] and in assay [10] was “inactive” throughout. Also, in [9], the Potency was 26.9 µM (active).

In the case of `Brc1ccccc1`, the Potency result in assay [1], in assay [2], in assay [3], in assay [9], in [4] and in assay [6] was “inactive” in each case. Also, the Potency result in [7], in assay [8] and in [10] was “inactive” in each case.

Take `CCOC(=O)COc1cc(-c2nn(C)c(OC(F)F)c2Cl)c(F)cc1Cl`: the Potency result in assay [1], in assay [2], in assay [3], in assay [9], in assay [6] and in [7] was “inactive” throughout. The Potency entry in assay [8] and in assay [10] was “inactive” each time.

Consider `COc1ccc(-c2ccccc2)cc1NNC(=O)OC(C)C`, for which the Potency entry in assay [1], in assay [2], in [3], in assay [6], in [7] and in assay [8] was “inactive” throughout. Also, the Potency in [9] was 63.7 µM (active); in [4] it was 71.5 µM (active).

`CN1C(=O)C(O)N=C(c2ccccc2)c2cc(Cl)ccc21` (centres undefined): the Potency entry in [1], in assay [2], in assay [3], in assay [6], in [7] and in [8] was “inactive” throughout. In addition, the Potency result in [10] was “inactive”. Also, in assay [4], the Potency is 56.4 µM (active). Moreover, the call in assay [5] was inactive.

Take `O=C1C(Cl)C(CCl)CN1c1cccc(C(F)(F)F)c1` (centres undefined): the Potency result in assay [1], in assay [2], in assay [3], in assay [6], in [7] and in [10] was “inactive” each time. Further, in assay [9], the Potency is 3.86 µM (active).

As to `COc1nn(CSP(=S)(OC)OC)c(=O)s1`, the Potency entry in assay [1], in [2], in assay [3], in assay [4], in [6] and in assay [7] was “inactive” in each case. The Potency entry in assay [8] and in [10] was “inactive” throughout. The compound was classed as inactive in assay [5].

Turning to `N#CCC#N`, the Potency entry in assay [1], in [2], in [3], in [4], in [6] and in [7] was “inactive” throughout. The Potency result in [8] was “inactive”. In addition, the Potency in assay [9] is 10.9 µM (active).

On to `O=C(NC(=O)c1c(F)cccc1F)Nc1cc(Cl)c(Oc2ncc(C(F)(F)F)cc2Cl)c(Cl)c1`, for which the Potency entry in assay [1], in [2], in assay [3], in assay [6], in assay [7] and in [8] was “inactive” throughout. In addition, the Potency in assay [9] was 26.1 µM (active); in assay [4], 29.3 µM (active).

`COC(=O)c1cncn1C(C)c1ccccc1` (centres undefined): the Potency result in assay [1], in assay [2], in assay [3], in [4], in assay [6] and in assay [7] was “inactive” each time. In addition, in [8], the Potency result is “inactive”. Besides, the result in assay [5] was inactive.
